Experiment [1] has as its system SRPK1. To be noted: concentration: 1 μM, replicates: in singlicate; n = 1.
In experiment [2] the test system is SRPK2. The conditions noted are these: concentration: 1 μM, replicates: in singlicate; n = 1.
Experiment [3] has as its system SRPK3. The conditions noted are these: concentration: 1 μM, replicates: in singlicate; n = 1.
The test system of experiment [4] is STK16. To be noted: concentration: 1 μM, replicates: in singlicate; n = 1.
The test system of experiment [5] is STK33. To be noted: concentration: 1 μM, replicates: in singlicate; n = 1.
In experiment [6] the test system is STK35. To be noted: concentration: 1 μM, replicates: in singlicate; n = 1.
Experiment [7] has as its system STK36. To be noted: concentration: 1 μM, replicates: in singlicate; n = 1.
Experiment [8] concerns STK39. To be noted: concentration: 1 μM, replicates: in singlicate; n = 1.
Experiment [9] deals with SYK. To be noted: concentration: 1 μM, replicates: in singlicate; n = 1.
The subject of experiment [10] is SgK110. The conditions noted are these: concentration: 1 μM, replicates: in singlicate; n = 1.
The subject of experiment [11] is T1, TAK1.
T1 construct: gene MAP3K7
To be noted: concentration: 1 μM, replicates: in singlicate; n = 1.

For experiment [12], the system named is TAOK1. The conditions noted are these: concentration: 1 μM, replicates: in singlicate; n = 1.
Experiment [13] deals with TAOK2. To be noted: concentration: 1 μM, replicates: in singlicate; n = 1.
The subject of experiment [14] is TAOK3. The conditions noted are these: concentration: 1 μM, replicates: in singlicate; n = 1.
Experiment [15] relates to TBK1. The conditions noted are these: concentration: 1 μM, replicates: in singlicate; n = 1.
The test system of experiment [16] is TEC. The conditions noted are these: concentration: 1 μM, replicates: in singlicate; n = 1.
Experiment [17] has as its system TESK1. The conditions noted are these: concentration: 1 μM, replicates: in singlicate; n = 1.
For experiment [18], the system named is TGFBR1. The conditions noted are these: n = 1.
Experiment [19] deals with TGFBR2. The conditions noted are these: concentration: 1 μM, replicates: in singlicate; n = 1.
The test system of experiment [20] is TIE1. The conditions noted are these: concentration: 1 μM, replicates: in singlicate; n = 1.
The mark [21] stands for this setting: concentration: 1 μM, replicates: in singlicate.

Read-outs that look alike come from different tables or passages of the source.
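Also: KINOMEscan kinase panel screen.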

For `COc1cc(Nc2ccnc3ccc(C(F)(F)F)cc23)cc(OC)c1OC` [GW577382], the “%Inh” value is on record as 0% in experiment [1]; 0% in [2]; 0% in experiment [3]; 0% in [4]; 15% in experiment [5]; 0% in experiment [6]. Besides, the “%Inh” value in experiment [7] came out at 0%; in experiment [8], 16%; in [9], 37%; in [10], 0%; in experiment [11], 0%; in experiment [12], 0%. Moreover, the “%Inh” value in experiment [13] is 0%; in experiment [14] it was 0%; in [15], 4%; in experiment [16], 0%; in experiment [17], 52%; in [18] (setting [21]) it was 8%. Also, the “%Inh” value in experiment [19] is 9%; in [20], 0%.
In the case of `Cc1cccc(-c2cc(-c3c[nH]nc3-c3ccccn3)ccn2)c1` [GW679395], the “%Inh” value in [1] came to 3%; in [2], 0%; in experiment [3], 0%; in experiment [4], 21%; in [5] it was 0%; in experiment [6] it was 0%. The “%Inh” value in experiment [7] is given as 64%; in [8], 30%; in experiment [9], 16%; in [10], 64%; in experiment [11], 0%; in [12], 0%. In addition, the “%Inh” value in experiment [13] was determined as 0%; in [14], 0%; in experiment [15], 12%; in [16] it was 0%; in experiment [17], 9%; in experiment [18] (1 µM), 57%. Besides, the “%Inh” value in experiment [19] and in experiment [20] was 0% throughout.
Consider `C[C@@H]1CC[C@H](C(=O)NC2CCCCC2)CN1c1cc(-c2ccc3c(N)n[nH]c3c2)nc(N)n1` [GSK2291363], for which the “%Inh” value in experiment [1] is listed as 77%; in experiment [2] it was 5%; in experiment [3], 36%; in experiment [4], 21%; in experiment [5], 57%; in experiment [6], 0%. In addition, the “%Inh” value was determined as 0% in experiment [7]; 0% in experiment [8]; 37% in experiment [9]; 0% in experiment [10]; 0% in [11]; 0% in experiment [12]. For the same compound, the “%Inh” value in experiment [13] came out at 0%; in experiment [14], 0%; in [15], 30%; in [16], 9%; in [17], 34%; in experiment [18] (setting [21]), 16%. Moreover, the “%Inh” value is 0% in [19] and 15% in experiment [20].
In the case of `COc1cc2ncn(-c3cc(OCc4ccc(S(C)(=O)=O)cc4)c(C(N)=O)s3)c2cc1OC` [GW869979], the “%Inh” value in experiment [1] turned out to be 25%; in experiment [2], 0%; in experiment [3], 13%; in experiment [4], 2%; in experiment [5], 27%; in experiment [6], 0%. For the same compound, the “%Inh” value in experiment [7] came out at 0%; in experiment [8] it was 0%; in [9] it was 0%; in experiment [10], 0%; in experiment [11], 0%; in experiment [12] it was 18%. In addition, the “%Inh” value in experiment [13] is given as 0%; in experiment [14], 0%; in experiment [15], 34%; in experiment [16], 12%; in [17] it was 0%; in [18] (setting [21]), 0%. In addition, the “%Inh” value in experiment [19] and in [20] was 0% each time.
Consider `CCC(=O)c1c(-c2ccccc2)c2cc(Cl)ccc2c(=O)n1Cc1cc(S(C)(=O)=O)n(CC(F)F)n1`, for which the “%Inh” value in experiment [1] is reported as 0%; in experiment [2] it was 2%; in [3], 0%; in [4], 0%; in experiment [5] it was 0%; in experiment [6], 0%. Besides, the “%Inh” value stood at 0% in experiment [7]; 0% in [8]; 0% in experiment [9]; 31% in [10]; 0% in [11]; 8% in experiment [12]. In addition, the “%Inh” value in [13] is on record as 11%; in [14] it was 0%; in experiment [15], 24%; in [16], 0%; in [17], 11%; in experiment [18] (setting [21]), 7%. Further, the “%Inh” value in [19] and in experiment [20] was 0% in each case.
On to `COc1cccc(-n2cnc3c(N)ncnc32)c1` [SKF-97416], for which the “%Inh” value in experiment [1] is recorded as 2%; in experiment [2] it was 6%; in experiment [3] it was 0%; in experiment [4] it was 16%; in [5], 12%; in experiment [6], 0%. Further, the “%Inh” value came out at 0% in [7]; 29% in experiment [8]; 4% in experiment [9]; 0% in [10]; 23% in experiment [11]; 31% in [12]. Moreover, the “%Inh” value in experiment [13] was 9%; in experiment [14], 28%; in [15], 31%; in experiment [16], 5%; in experiment [17], 17%; in experiment [18] (setting [21]), 24%. Besides, the “%Inh” value in experiment [19] turned out to be 0%; in [20] it was 19%.
Consider `Cl.NS(=O)(=O)c1cccc(Nc2cc(-c3ccc(F)cc3)n[nH]2)c1` [GW824645], for which the “%Inh” value is reported as 0% in [1]; 0% in [2]; 2% in [3]; 18% in [4]; 0% in experiment [5]; 0% in [6]. Moreover, the “%Inh” value in [7] is given as 0%; in experiment [8], 0%; in [9] it was 3%; in experiment [10], 0%; in [11] it was 0%; in experiment [12] it was 0%. The “%Inh” value was 36% in [13]; 13% in experiment [14]; 35% in [15]; 0% in [16]; 6% in [17]; 23% in experiment [18] (setting [21]). The “%Inh” value in [19] came out at 1%; in experiment [20], 0%.
As to `COc1cc(Nc2nccc(N3CCC(NC(=O)C(C)c4ccc(Cl)cc4)C3)n2)cc(OC)c1OC` (stereo not shown) [GSK1379757], the “%Inh” value is reported as 26% in experiment [1]; 3% in [2]; 52% in experiment [3]; 39% in experiment [4]; 0% in experiment [5]; 0% in experiment [6]. The “%Inh” value in [7] is recorded as 0%; in experiment [8], 0%; in experiment [9] it was 20%; in [10], 0%; in [11] it was 0%; in [12], 0%. In addition, the “%Inh” value was 0% in experiment [13]; 0% in experiment [14]; 14% in experiment [15]; 0% in experiment [16]; 27% in experiment [17]; 0% in experiment [18] (setting [21]). Moreover, the “%Inh” value was 0% in experiment [19] and 10% in [20].
For `Fc1cccc(CSc2nnc(-c3ccc4c(c3)CCO4)o2)c1`, the “%Inh” value in experiment [1] is 1%; in [2] it was 0%; in experiment [3] it was 16%; in [4] it was 0%; in experiment [5], 6%; in experiment [6], 0%. Moreover, the “%Inh” value is reported as 16% in [7]; 16% in experiment [8]; 0% in experiment [9]; 13% in experiment [10]; 32% in experiment [11]; 0% in experiment [12]. The “%Inh” value came to 0% in experiment [13]; 0% in experiment [14]; 19% in experiment [15]; 20% in [16]; 0% in experiment [17]; 11% in experiment [18] (setting [21]). Also, the “%Inh” value in experiment [19] is 28%; in experiment [20], 8%.
With `CCS(=O)c1ccc(-c2coc3ccc(-c4nnc(C)o4)cc23)cc1` (stereo not shown), the “%Inh” value is 0% in experiment [1]; 0% in experiment [2]; 5% in [3]; 22% in [4]; 0% in experiment [5]; 0% in [6]. For the same compound, the “%Inh” value is given as 2% in experiment [7]; 28% in experiment [8]; 13% in experiment [9]; 5% in experiment [10]; 21% in experiment [11]; 0% in experiment [12]. Besides, the “%Inh” value in experiment [13] was determined as 0%; in experiment [14] it was 0%; in [15], 2%; in experiment [16], 0%; in [17], 0%; in experiment [18] (setting [21]) it was 4%. Also, the “%Inh” value in experiment [19] turned out to be 9%; in [20], 0%.
As to `Nc1nccc2scc(-c3ccc4c(c3)CCN4C(=O)Cc3ccccc3)c12` [GSK2576924], the “%Inh” value in experiment [1] stood at 28%; in experiment [2], 0%; in experiment [3], 0%; in [4], 4%; in experiment [5], 0%; in experiment [6] it was 0%. Also, the “%Inh” value came to 0% in experiment [7]; 11% in experiment [8]; 16% in experiment [9]; 0% in [10]; 1% in [11]; 2% in experiment [12]. For the same compound, the “%Inh” value was 17% in experiment [13]; 10% in [14]; 2% in experiment [15]; 16% in experiment [16]; 0% in experiment [17]; 7% in experiment [18] (setting [21]). Besides, the entries for the “%Inh” value in [19] and in experiment [20] were 0% and 55%, respectively.

Values taken from article PMC5540273 (PLoS ONE, 2017).
